Bioassay records deposited in PubChem by several laboratories.
Compounds with a hit are over-represented: about 0.45% of the library has one in this group of screens.
LGR2 antag: inhibitors of bursicon-induced LGR2 CRE-luciferase signal, primary screen, cell-based, HEK293, CRE-luciferase reporter, bursicon stimulation; Drosophila bursicon receptor LGR2 (rickets); AID 720647, 2013; inhibition, % at 9.99 µM; actives 0.35% (n = 380,000); bursicon-stimulated, 4 h;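 active = drop in luminescence signal, shown as inhibition above about 50% in the replicate tests, limit read from the data, passing the limit was not always enough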;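 note: agonist challenge used bursicon conditioned medium at about half maximal strength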
SRC3 inh: SRC3 coactivator transcriptional activity inhibitors, primary screen, cell-based, luminescence. Nuclear receptor coactivator 3 (Homo sapiens), Q9Y6Q9. HEK293 GAL4-SRC3 luciferase reporter. inhibition, % at 3.6 µM. actives 0.17% (n = 360,000);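 active = inhibition above a per-campaign cutoff, the mean of all compounds plus 3 SD, cut at about 60% in these data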;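 note: 0% = DMSO-treated cells and 100% = gossypol-treated cells at 36 µM; higher means less SRC3-driven luciferase light from the GAL4 reporter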
Target sequence (Q9Y6Q9 whole entry, looked up, the tested form may be a part): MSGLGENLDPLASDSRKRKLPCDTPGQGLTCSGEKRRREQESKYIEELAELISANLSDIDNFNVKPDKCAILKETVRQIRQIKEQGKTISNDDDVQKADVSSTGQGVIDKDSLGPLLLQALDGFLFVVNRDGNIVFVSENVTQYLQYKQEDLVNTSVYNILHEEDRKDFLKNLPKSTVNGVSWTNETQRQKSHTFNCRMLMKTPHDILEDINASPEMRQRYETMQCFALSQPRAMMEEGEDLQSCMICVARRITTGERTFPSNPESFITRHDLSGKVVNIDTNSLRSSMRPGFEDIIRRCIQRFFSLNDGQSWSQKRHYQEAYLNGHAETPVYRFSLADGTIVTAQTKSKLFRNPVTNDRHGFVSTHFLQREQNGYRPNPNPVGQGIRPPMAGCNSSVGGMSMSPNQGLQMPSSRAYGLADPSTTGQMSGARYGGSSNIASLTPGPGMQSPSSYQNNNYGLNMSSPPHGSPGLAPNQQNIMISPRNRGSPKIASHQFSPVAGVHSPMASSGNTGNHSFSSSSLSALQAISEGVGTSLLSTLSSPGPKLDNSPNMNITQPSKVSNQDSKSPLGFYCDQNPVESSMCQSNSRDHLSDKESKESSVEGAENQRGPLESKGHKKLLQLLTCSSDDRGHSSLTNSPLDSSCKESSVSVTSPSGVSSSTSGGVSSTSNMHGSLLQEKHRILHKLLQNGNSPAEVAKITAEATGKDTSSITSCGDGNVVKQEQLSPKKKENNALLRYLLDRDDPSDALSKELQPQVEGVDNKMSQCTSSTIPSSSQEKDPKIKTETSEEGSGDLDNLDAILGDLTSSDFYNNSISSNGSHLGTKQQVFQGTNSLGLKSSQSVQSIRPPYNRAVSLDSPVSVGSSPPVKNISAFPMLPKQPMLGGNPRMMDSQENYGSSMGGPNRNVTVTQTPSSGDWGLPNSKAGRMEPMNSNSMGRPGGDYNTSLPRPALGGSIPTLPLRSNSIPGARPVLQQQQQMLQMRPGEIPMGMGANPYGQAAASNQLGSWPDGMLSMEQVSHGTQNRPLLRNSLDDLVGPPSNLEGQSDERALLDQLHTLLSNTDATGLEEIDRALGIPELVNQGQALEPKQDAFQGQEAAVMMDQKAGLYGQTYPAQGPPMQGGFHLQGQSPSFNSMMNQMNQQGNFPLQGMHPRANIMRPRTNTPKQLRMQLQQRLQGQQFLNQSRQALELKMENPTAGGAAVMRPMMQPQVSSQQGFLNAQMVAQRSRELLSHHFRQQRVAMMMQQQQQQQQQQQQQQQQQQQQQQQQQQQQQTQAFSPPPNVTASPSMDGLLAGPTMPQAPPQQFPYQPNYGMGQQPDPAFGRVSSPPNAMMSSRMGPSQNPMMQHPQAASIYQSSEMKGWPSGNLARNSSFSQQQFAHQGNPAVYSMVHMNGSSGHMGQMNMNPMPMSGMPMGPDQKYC
SRC1 inh: SRC1 coactivator transcriptional activity inhibitors, primary screen, cell-based, luminescence. Nuclear receptor coactivator 1 (Homo sapiens), Q15788. HEK293 GAL4-SRC1 luciferase reporter. inhibition, % at 3.6 µM. actives 0.12% (n = 360,000). AID 588354, 2011;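 active = inhibition above the campaign mean plus 3 SD, with each screening campaign given its own cutoff, cut at about 60% in these data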;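 note: 0% = DMSO treated cells and 100% = gossypol at 36 µM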
SRC2 inh: inhibition of GAL4-SRC2 driven luciferase reporter, primary screen, SRC2 inhibitor project, cell-based, luminescence. Nuclear receptor coactivator 2 (Homo sapiens), Q15596. actives 0.17% (n = 370,000). HEK293 GAL4-SRC2 luciferase reporter. inhibition, % at 9 µM;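 active = inhibition above the mean inhibition of all tested compounds plus 3 SD, set per campaign, cut at about 52% in these data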;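 note: 0% = DMSO treated cells and 100% = cells given Gossypol at 36 µM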
NR5A2 inv ag: LRH-1 (NR5A2) inverse agonists, primary screen, cell-based, luminescence, HEK293T, StAR-luciferase reporter; AID 602396, 2012; LRH-1 transfected, 24 h; inhibition, % at 3.6 µM; Nuclear receptor subfamily 5 group A member 2 (Homo sapiens), O00482; actives 0.13% (n = 360,000);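 active = inhibition above the mean inhibition of all tested compounds plus 3 SD, cut at about 73% in these data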;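 note: 0% = DMSO wells and 100% = reporter-only cells lacking LRH-1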
* = called active by the depositor.

`c1ccc2sc(SCSc3nc4ccccc4s3)nc2c1` gave LGR2 antag -20.9, SRC3 inh 0.9, SRC1 inh -51.4, SRC2 inh -23.0 and NR5A2 inv ag -45.1.
For Cn1cccc1/C=C1\Cc2ccccc2C1=O the results were LGR2 antag -77.5, SRC3 inh -83.1, SRC1 inh -89.3, SRC2 inh -35.6 and NR5A2 inv ag -144.4.
Screening COc1ccc(S(=O)(=O)N2CCC3(CC2)CN(C(=O)CN(C)C)[C@@H](CO)c2c3c3ccc(OC)cc3n2C)cc1 returned LGR2 antag 3.2.
`CCC1(O)C(=O)OCc2c1cc1n(c2=O)Cc2cc3cc(O)ccc3nc2-1` (stereo unspecified) gave LGR2 antag 94.9*, SRC3 inh 77.6*, SRC1 inh 50.6, SRC2 inh 34.4 and NR5A2 inv ag 91.5*.
O=C(NOCc1ccccc1)c1ccc(Cl)cc1 was read as LGR2 antag 43.7, SRC3 inh -69.7, SRC1 inh -85.5, SRC2 inh -40.7 and NR5A2 inv ag -123.8.
For CC(=O)NCCc1ccc(C(=O)COC(=O)C2CCCCC2)cc1 the results were LGR2 antag 77.4*, SRC3 inh -2.0, SRC1 inh -1.2, SRC2 inh -51.9 and NR5A2 inv ag 24.0.
`CCN1/C(=C/c2ccc3ccccc3[n+]2CCCS(=O)(=O)[O-])C=Cc2cc(C)ccc21` gave LGR2 antag 0.6, SRC3 inh -15.3, SRC1 inh 3.3, SRC2 inh -13.8 and NR5A2 inv ag 1.2.
For Cc1cc(O)c(C(=O)/C=C/c2cccc([N+](=O)[O-])c2)c(=O)o1 the results were SRC3 inh 5.1, SRC1 inh -6.1, SRC2 inh -36.6 and NR5A2 inv ag 18.6.
Screening C[C@@H]1CN([C@@H](C)CO)C(=O)c2cc(NC(=O)Nc3ccccc3)ccc2O[C@@H](C)CCCCO[C@@H]1CN(C)C(=O)Cc1ccccc1 returned LGR2 antag -1.8.
For CC1(C)N=C(N)N=C(N)N1c1ccccc1 the results were SRC3 inh 11.7, SRC1 inh -32.3, SRC2 inh -2.1 and NR5A2 inv ag 4.4.
Screening CCCC(=O)Nc1ccc2c(c1)C(=O)N(C)C[C@H](OC)[C@H](C)CN(Cc1ccncc1)[C@H](C)CO2 returned LGR2 antag 12.6.
Screening CCC(=O)Nc1ccc2c(c1)OC[C@H](C)N(CC1CC1)C[C@H](C)[C@@H](OC)CN(C)C2=O returned LGR2 antag -2.0.
CC(C)OC(=O)c1ccccc1C(=O)c1ccc(N)c([N+](=O)[O-])c1 was read as LGR2 antag 6.4, SRC3 inh 7.9, SRC1 inh 2.0, SRC2 inh 1.2 and NR5A2 inv ag -12.7.
CN1CCN(c2ccc(NC(=O)c3sc4ccccc4c3Cl)cc2)CC1 was read as LGR2 antag 64.2*, SRC3 inh -16.2, SRC1 inh -40.3, SRC2 inh -93.7 and NR5A2 inv ag -71.1.
For Cc1ccc(Nc2nc(NCc3ccco3)c3ccccc3n2)cc1 the results were LGR2 antag 95.7*, SRC3 inh -56.6, SRC1 inh -67.7, SRC2 inh -1.8 and NR5A2 inv ag -75.8.
Screening c1cc(-c2cnc3cccnn23)c2cccnc2c1 returned SRC3 inh 58.0, SRC1 inh 63.2*, SRC2 inh 65.9* and NR5A2 inv ag 24.8.
`COc1ccccc1Nc1nc(NCc2ccco2)c2ccccc2n1` gave SRC3 inh -10.5, SRC1 inh -13.3, SRC2 inh -10.5 and NR5A2 inv ag 13.6.
`COc1cc([C@@H]2c3cc4c(cc3[C@@H](O[C@@H]3O[C@@H]5CO[C@@H](C)O[C@H]5[C@H](O)[C@H]3O)[C@H]3COC(=O)[C@H]23)OCO4)cc(OC)c1O` gave LGR2 antag 25.1, SRC3 inh 64.8*, SRC1 inh 80.0*, SRC2 inh -24.0 and NR5A2 inv ag 60.5.
O=C(CCN1C(=O)S/C(=C\c2ccccc2)C1=O)N1CCCCC1 was read as LGR2 antag -6.0, SRC3 inh -7.0, SRC1 inh -33.8, SRC2 inh -8.0 and NR5A2 inv ag -25.6.
CC(C)(C)c1ccc(-c2noc(CCC(=O)Nc3cccnc3)n2)cc1 was read as LGR2 antag 15.9, SRC3 inh 41.1, SRC1 inh 20.6, SRC2 inh 79.7* and NR5A2 inv ag 36.9.
For CCOc1cc(/C=C/C(=O)Nc2ccc(C(=O)NCCN(CC)CC)cc2)ccc1OCC(C)C the results were LGR2 antag 102.9*, SRC3 inh 5.5, SRC1 inh -1.3, SRC2 inh -29.5 and NR5A2 inv ag 12.5.
CN(CCC#N)c1ccc(/C=C(\C#N)c2ccccn2)cc1 was read as LGR2 antag 73.0*, SRC3 inh -47.4, SRC1 inh -103.5, SRC2 inh -59.2 and NR5A2 inv ag -107.8.
Screening COc1ccc2c3c([nH]c2c1)[C@@H](CO)N(Cc1nccs1)CC31CN(C(=O)C2CCC2)C1 returned LGR2 antag 10.5.
For O=C(C[C@@H]1C[C@H]2c3cc(NC(=O)c4ccc5c(c4)OCO5)ccc3O[C@H]2[C@@H](CO)O1)NCc1ccc(Oc2ccccc2)cc1 the results were LGR2 antag 52.5*.
Screening Cc1ccsc1/C=N\NC(=O)c1n[nH]c2c1CCC2 returned LGR2 antag 78.4*, SRC3 inh -61.5, SRC1 inh -83.1, SRC2 inh -15.7 and NR5A2 inv ag -68.9.
Screening CN(C)C(=O)[C@H]1[C@H](CO)[C@H]2Cn3c(ccc(C4=CCCC4)c3=O)[C@@H]1N2CC1CCCC1 returned LGR2 antag -5.2.
For CCc1ccc(-c2nc(CS(=O)CC(=O)NCc3ccco3)c(C)o2)cc1 (stereo unspecified) the results were LGR2 antag 8.8, SRC3 inh 32.8, SRC1 inh 21.3, SRC2 inh 54.4* and NR5A2 inv ag 40.6.
C(=N\Nc1nc2ccccc2[nH]1)/c1ccc2c(c1)OCCO2 was read as LGR2 antag 25.9, SRC3 inh -57.8, SRC1 inh -85.5, SRC2 inh -7.0 and NR5A2 inv ag -157.4.
COCC(=O)Nc1ccc2c(c1)OC[C@H](C)N(Cc1cncnc1)C[C@@H](C)[C@H](OC)CN(C)C2=O was read as LGR2 antag 10.7.
Screening C[C@H]1CCCCO[C@@H](CN(C)C(=O)Cc2ccccc2)[C@@H](C)CN([C@@H](C)CO)C(=O)c2cc(NC(=O)c3ccncc3)ccc2O1 returned LGR2 antag 32.2.
Screening COCC(=O)N1[C@H](CO)[C@@H](c2ccccc2)C12CN(C(=O)Cc1ccccn1)C2 returned LGR2 antag 12.6.
For COc1ccc(CNC(=O)COC(=O)c2cc(-c3ccc(Cl)s3)nc3ccccc23)cc1 the results were SRC3 inh 82.8*, SRC1 inh -23.2, SRC2 inh 4.2 and NR5A2 inv ag -19.1.
